The values below come from PubChem BioAssay (NCATS).

Inconclusive results are not listed. Unmarked numbers belong to inactive results. Calls of active or inactive are those of the source. Calls come from the whole dose curve; as a rule, active = well fitted curve in the direction sought with a large enough effect; inconclusive = small, poorly fitted or top-dose-only effect, or another doubt; inactive = no such curve, though single readings can be large; an effect the other way counts as inactive or inconclusive.

In one test the test system is CRL-7250. The test is described as follows: Cytotoxic Profiling of Annotated Libraries Using Quantitative High-Throughput Screening (AID 1296008). For max response: % is set by controls: 0 for no effect and ±100 for the full control effect. Note: nearly all actives have a fitted effect of over 60% in size. The conditions noted are these: Five cell lines viability, CellTiter-Glo ATP luminescence, 48-72 h; max response: hits give low values. In outline: (§1)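 Cytotoxicity was measured as CellTiter-Glo ATP luminescence, read after 10 min at room temperature. Compound treatment of the cells lasted 48 or 72 hr at 37 degrees Celsius in a qHTS format.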

The next test relates to HEK293. The description is as above. The following applies: Five cell lines viability, CellTiter-Glo ATP luminescence, 48-72 h; max response: hits give low values. In outline: as §1
In test [1] the test system is HaCat. The test is described as above. The conditions noted are these: Five cell lines viability, CellTiter-Glo ATP luminescence, 48-72 h; max response: hits give low values. The gist of the method: as §1
The subject of the next test is KB-3-1. The description is as above. The conditions noted are these: Five cell lines viability, CellTiter-Glo ATP luminescence, 48-72 h; max response: hits give low values. In outline: as §1
The subject of a further test is NIH3T3. Described as above. The following applies: Five cell lines viability, CellTiter-Glo ATP luminescence, 48-72 h; max response: hits give low values. In outline:
as §1

Test [2] deals with HACAT. The test is described as follows: qHTS assay to identify novel small-molecules to repurpose for Merkel cell carcinoma treatment (AID 1296009). Note: nearly all actives have a fitted effect of over 60% in size. The conditions noted are these: MCC and control cell lines, CellTiter-Glo viability, 72 h; at 44.8 µM (top of the series) unless noted. In outline: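 After compound transfer in DMSO, plates were kept 72 hr at 37 degree celsius. Luminescent ATP signal from CellTiter-Glo served as viability measure, normalized against DMSO and no-cell controls.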

Another test concerns C33A. The test can be described thus: Primary qHTS to identify gynecologic anti-cancer compounds using libraries of approved drugs and bioactive compounds (AID 1345084). For activity change, negative = cytotoxicity: % is set by controls: 0 for no effect and ±100 for the full control effect. Note: nearly all actives have a fitted effect of over 55% in size. Note: potency is the fitted concentration of half-maximal effect. The following applies: Gynecologic cancer cell panel viability, ATPlite luminescence, 48 h; series mostly up to 57.5 µM. The gist of the method:
(§2)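 Luminescence from the ATPlite ATP-monitoring reagent indicates viable cell number; lower signal means cytotoxicity. Cells received compound 16 h after seeding and were exposed for 48 h across five concentrations.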

The subject of a further test is CAOV3. The test is described as above. The conditions noted are these: Gynecologic cancer cell panel viability, ATPlite luminescence, 48 h; series mostly up to 57.5 µM. In outline:
as §2

The subject of another test is CASKI. Described as above. The following applies: Gynecologic cancer cell panel viability, ATPlite luminescence, 48 h; series mostly up to 57.5 µM. In outline:
as §2

A further test deals with Es-2. Described as above. The conditions noted are these: Gynecologic cancer cell panel viability, ATPlite luminescence, 48 h; series mostly up to 57.5 µM. In outline:
as §2

The subject of a further test is HeLa. Described as above. The conditions noted are these: Gynecologic cancer cell panel viability, ATPlite luminescence, 48 h; series mostly up to 57.5 µM. The gist of the method: as §2
For a further test, the system named is Hek293T. Described as above. The following applies: Gynecologic cancer cell panel viability, ATPlite luminescence, 48 h, control line for the selectivity index; series mostly up to 57.5 µM. The gist of the method:
as §2

Another test concerns JEG-3. The test is described as above. The conditions noted are these: Gynecologic cancer cell panel viability, ATPlite luminescence, 48 h; series mostly up to 57.5 µM. In outline:
as §2

A further test has as its system OV90. Described as above. The following applies: Gynecologic cancer cell panel viability, ATPlite luminescence, 48 h; series mostly up to 57.5 µM. The gist of the method: as §2

For `CCOC(=O)COc1ccc2c(c1)C[C@@H](NC[C@H](O)c1cccc(Cl)c1)CC2`, the molecule was classed as inactive with CRL-7250, with HaCat [1], in the test on HACAT [2] and with CASKI. For the same molecule, the max response in the test on HEK293 was 4.31%; in the test on KB-3-1, 7.38%; with NIH3T3, 1.73%. For the same molecule, the Potency entry in the test on C33A, with CAOV3, in the test with Es-2, in the test with HeLa, with Hek293T and in the test with JEG-3 was “inactive” each time. The Potency entry with OV90 was “inactive”.

For `CC(=O)O[C@H]1C[C@@H](O)C(C)(C)C2C[C@@H](OC(C)=O)[C@@]3(C)C4=CCC(C(CO)CC(O)C5OC5(C)C)[C@]4(C)CCC3[C@]21C` (stereo partly specified), the call with CRL-7250, in the test with HaCat [1], in the test on KB-3-1 and in the test with CASKI was inactive. Moreover, the max response with HEK293 is -1%; in the test on NIH3T3 it was -1.52%. Besides, in the test on HACAT [2], the outcome was “inactive [at 17.4 µM]”. In addition, the Potency result in the test on C33A, in the test with CAOV3, in the test on Es-2, in the test with HeLa, with Hek293T and in the test on JEG-3 was “inactive” throughout. The Potency result with OV90 is “inactive”.

On to `C=C1CC2C3(C)C(O)CC(=O)C(C)(C)C3C(O)C(OC(C)=O)C2(C)C2C(=O)OC(C)(C(=O)OC)C(=O)C12C` (stereo unspecified), for which the call in the test on CRL-7250, with HaCat [1], in the test with KB-3-1 and with CASKI was inactive. Also, the values for the max response in the test on HEK293 and with NIH3T3 were -2.76% and -16.8%, respectively. Further, in the test on HACAT [2], the outcome is “inactive [at 17.4 µM]”. In addition, the Potency result with C33A, in the test on CAOV3, in the test with Es-2, with HeLa, with Hek293T and with JEG-3 was “inactive” in each case. In the test with OV90, the Potency entry was “inactive”.

Take `CC1(C)CC[C@]2(C(=O)OC3OC(CO)C(O)C(O)C3O)CC[C@]3(C)C(=CCC4[C@@]5(C)C[C@@H](O)[C@H](OC6OC(C(=O)O)C(O)C(O)C6O)C(C)(C)C5CC[C@]43C)[C@@H]2C1` (stereo partly specified): the max response with CRL-7250 is 2.21%; in the test on HEK293, 3.34%; in the test with KB-3-1, 7.37%; with NIH3T3 it was -4.63%. In the test on HaCat [1], the outcome was inactive. In the test on HACAT [2], the outcome was “inactive [at 9.27 µM]”. The activity change, negative = cytotoxicity was 5.49% [at 11.6 µM] in the test with C33A; -8.39% [at 11.6 µM] in the test on CAOV3; 3.29% [at 11.6 µM] in the test with CASKI; -0.905% [at 11.6 µM] in the test with Es-2; 5.76% [at 11.6 µM] in the test on HeLa; -2.17% [at 11.6 µM] with Hek293T. Besides, the activity change, negative = cytotoxicity with JEG-3 is 17.5% [at 11.6 µM]; in the test with OV90 it was 1.98% [at 11.6 µM].

Take `CC1(C)C2CCC1(C)C(OC(=O)C(O)(CC(=O)O)CC(=O)O)C2` (stereo unspecified): the result in the test with CRL-7250, in the test on HaCat [1], in the test on KB-3-1, with HACAT [2] and in the test on CASKI was inactive. Besides, the max response with HEK293 was -0.502%; in the test with NIH3T3, 3.45%. Moreover, the Potency result in the test with C33A, in the test on CAOV3, with Es-2, with HeLa, in the test on JEG-3 and with OV90 was “inactive” in each case.

Consider `CCC(C)/C=C(C)/C=C/C1=CC2=C(Cl)C(=O)C(C)(OC(C)=O)C(=O)C2=CN1C(CCCN=C(N)N)C(=O)O` (stereo unspecified), for which the max response with CRL-7250 is -3.35%; in the test on HEK293, 3%; with KB-3-1, 7.97%; with NIH3T3 it was -0.868%. Also, the result in the test with HaCat [1] and in the test on CASKI was inactive. In addition, in the test on HACAT [2], the outcome is “inactive [at 17.4 µM]”. Moreover, the Potency entry in the test with C33A, in the test on CAOV3, in the test with Es-2, in the test on HeLa, with JEG-3 and in the test on OV90 was “inactive” throughout.

For `CC(=O)OCC1=CCC2C(C)(C)CCCC2(C)C12CCC(C)(CC(=O)O)O2` (stereo unspecified), the max response with CRL-7250 is -2.76%; in the test with HEK293, -0.588%; in the test with KB-3-1, 5.22%. For the same molecule, the result with HaCat [1], in the test on NIH3T3, with HACAT [2] and in the test with CASKI was inactive. Besides, the Potency entry with C33A, with CAOV3, with Es-2, in the test on HeLa, with Hek293T and in the test on OV90 was “inactive” each time.

For the molecule `O=C(C1OC1/C=C/c1ccc2c(c1)OCO2)N1CCCCC1` (stereo unspecified), the max response is 3.99% with CRL-7250, -7.74% with HEK293, 5.97% with KB-3-1 and -1.01% with NIH3T3. The outcome with HaCat [1], with HACAT [2] and in the test on CASKI was inactive. For the same molecule, the Potency entry in the test on C33A, with CAOV3, in the test with Es-2, in the test on HeLa, in the test on Hek293T and in the test with JEG-3 was “inactive” throughout. For the same molecule, the Potency result with OV90 was “inactive”.

`CC(=O)OC12CC(C)C(OC(=O)c3ccccc3)C1/C=C(/C)C(OC(=O)c1ccccc1)CC(=O)C(C)(C)/C=C/C(C)C2=O` (stereo unspecified): the results for the max response in the test with CRL-7250, in the test on HEK293 and in the test on NIH3T3 were -26.4%, -14.7% and 1.94%, respectively. The result in the test on HaCat [1], in the test on KB-3-1 and in the test with CASKI was inactive. Further, in the test with HACAT [2], the outcome is “inactive [at 17.4 µM]”. The Potency result in the test on C33A, with CAOV3, in the test with HeLa, in the test with Hek293T and in the test with OV90 was “inactive” in each case. Moreover, the Potency in the test on Es-2 is 2820 nM (active).

As to `C=C1C(=O)O[C@@H]2/C=C(\C)CC/C=C(\C(=O)O[C@@H]3O[C@H](CO)[C@@H](O)[C@H](O)[C@H]3O)CC[C@@H]12`, the max response in the test on CRL-7250 is 4.73%; in the test on HEK293, -0.494%; in the test with KB-3-1 it was -8.71%; in the test with NIH3T3, -22.6%. In addition, the call with HaCat [1] was inactive. Moreover, the outcome in the test on HACAT [2] is “inactive [at 17.4 µM]”. In addition, the Potency result in the test with C33A, in the test on CAOV3, in the test with Es-2, with HeLa, in the test with JEG-3 and with OV90 was “inactive” throughout.

Consider `CC(=O)OC1CC2C(C)(C)C(=O)C=CC2(C)C2CC(=O)C3=C(CCC3C3=CC(O)OC3=O)C12C` (stereo unspecified), for which the results for the max response in the test with CRL-7250, in the test with HEK293 and in the test on NIH3T3 were 3.26%, 2.36% and 0.622%, respectively. Further, the outcome is “inactive; activator” in the test on HaCat [1] and “inactive; activator [at 17.4 µM]” in the test with HACAT [2]. Besides, the molecule was called inactive in the test on KB-3-1 and with CASKI. Also, the Potency result with C33A, with CAOV3, in the test on Es-2, with HeLa, in the test with Hek293T and in the test with JEG-3 was “inactive” each time. Also, the Potency result in the test on OV90 is “inactive”.

Take `CC1OC(OC2C(OC3C(O[C@H]4CC[C@@]5(C)C(CC[C@]6(C)C5C(=O)CC5=C7CC(C)(C)CC(O)[C@]7(C)CC[C@]56C)C4(C)C)OC(C(=O)O)C(O)C3O)OCC(O)C2O)C(O)C(O)C1O` (stereo partly specified): the max response in the test on CRL-7250 is 0.224%; with HEK293, 2.58%; with NIH3T3, -0.899%. The molecule was classed as inactive in the test with HaCat [1] and with KB-3-1. Moreover, the outcome in the test with HACAT [2] was “inactive [at 9.27 µM]”. Besides, the activity change, negative = cytotoxicity is 2.35% [at 11.6 µM] with C33A; 14.8% [at 11.6 µM] in the test with CASKI; -7.45% [at 11.6 µM] with Es-2; 0.531% [at 11.6 µM] in the test with HeLa; -3% [at 11.6 µM] with Hek293T; -0.413% [at 11.6 µM] with JEG-3. Also, the activity change, negative = cytotoxicity in the test with OV90 is -4.22% [at 11.6 µM].
